Drawing on PubChem BioAssay, this text covers z-score for 16 compounds.

A short description of experiment [1]: compound effects on lung adenocarcinoma cell viability – A549, calcein-AM fluorescence, 48 h, basal, profiling panel (AID 1162). Particulars: higher = more signal.
A short description of experiment [2]: compound effects on differentiated 3T3-L1 adipocyte viability – cell-based, 3T3-L1 adipocytes, calcein-AM fluorescence, 48 h, basal, profiling panel (AID 1163). Particulars: 3T3-L1 adipocytes viability, higher = more signal.
The nature of experiment [3]: compound effects on hepatocellular carcinoma cell viability – HepG2, calcein-AM fluorescence, 48 h, basal, profiling panel (AID 1164). As to conditions: higher = more signal.
Experiment [4] can be described thus: compound effects on multiple myeloma cell viability – MM1S, calcein-AM fluorescence, 48 h, basal, profiling panel (AID 1165). As to conditions: higher = more signal.
Experiment [5] is described as follows: calcein-AM signal in unstimulated myeloma cells – cell-based, calcein-AM fluorescence, 48 h, PK04 Diversity Set, profiling panel (AID 1166).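 Also: cells grown under basal conditions without added stimulus.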 As to conditions: RPMI8226 myeloma viability, higher = more signal.
Experiment [6] is described as follows: JC-1 mitochondrial signal, unstimulated HepG2 cells – cell-based, JC-1 fluorescence, 24 h, 100 nL compound, profiling panel (AID 1167). Particulars: HepG2 mitochondrial potential, higher = more signal.
The nature of experiment [7]: JC-1 mitochondrial signal, unstimulated adipocytes – cell-based, JC-1 fluorescence, 3T3-L1 adipocytes, 24 h, 100 nL compound, profiling panel (AID 1168). As to conditions: JC-1 mitochondrial fluorescence, higher = more signal, called active from +8 up or from −8 down.
Experiment [8] in a line: JC-1 mitochondrial signal, unstimulated myeloma cells – cell-based, JC-1 fluorescence, RPMI8226, 24 h, 100 nL compound, profiling panel (AID 1169). Particulars: JC-1 mitochondrial potential fluorescence, higher = more signal.
Experiment [9] is described as follows: JC-1 mitochondrial signal, unstimulated MM1S myeloma – cell-based, JC-1 fluorescence, 24 h, 100 nL compound, profiling panel (AID 1170). As to conditions: MM1S mitochondrial potential, higher = more signal.
Experiment [10] can be described thus: resazurin metabolic signal in A549 cells – cell-based, resazurin fluorescence, 24 h, PK04 Diversity Set, profiling panel (AID 1171). As to conditions: A549 viability, higher = more signal, called active from +8 up or from −8 down.

Each structure is given as a SMILES string. The source made the active and inactive calls.
Also: test concentration not given here.

With `CO[C@@H]1C=CCC(=O)N[C@@H](C)C(=O)OC[C@@H](NS(=O)(=O)c2ccc(C)cc2)[C@H](C)C=CCC(=O)OC[C@H]1C`, the z-score was -0.533 in experiment [1]; 0.37 in experiment [2]; 0.495 in experiment [3]; -0.0903 in experiment [4]; -0.431 in [5]; 0.0105 in experiment [6]. Also, the z-score is 0.0826 (inactive) in experiment [7], -0.782 in experiment [8], 0.301 in experiment [9] and 0.179 (inactive) in experiment [10].

Take `CCN1C(=O)[C@H]2[C@H]3[C@H](O)[C@H](O)CC(=NO[C@@H]4O[C@H](CO)[C@@H](O)[C@H](O)[C@H]4O)[C@H]3CC[C@H]2C1=O`: the z-score in experiment [1] was 0.212; in experiment [2], -0.158; in experiment [3], 0.298; in experiment [4], -0.0327; in experiment [5] it was -0.982; in experiment [6] it was -0.68. In addition, the z-score in experiment [7] was -1.21 (inactive); in experiment [8], 0.0397; in experiment [9] it was 0.652; in experiment [10] it was 0.14 (inactive).

For the compound `COC(=O)[C@H](Cc1ccccc1)NC(=O)[C@@H](C)CO`, the z-score was -0.457 in [1]; 0.802 in experiment [2]; -0.196 in experiment [3]; -2.56 in experiment [4]; -2.56 in experiment [5]; 0.892 in [6]. Moreover, the z-score was -0.218 (inactive) in [7], -0.186 in experiment [8], -0.209 in [9] and -0.234 (inactive) in experiment [10].

Turning to `CON=C(C)CCN1CCc2nc(-c3ccccc3)c(-c3ccccc3)cc2C1`, the z-score was -0.119 in [1]; 0.728 in [2]; 0.0133 in experiment [3]; -2.98 in experiment [4]; -1.5 in experiment [5]; 1.03 in experiment [6]. Besides, the z-score in experiment [7] is -0.144 (inactive); in experiment [8] it was -0.0566; in experiment [9] it was 0.446; in [10], 1.73 (inactive).

In the case of `O=C(NN=C1C[C@@H](O)[C@@H](O)[C@@H]2[C@@H]3C(=O)N(Cc4ccc5c(c4)OCO5)C(=O)[C@@H]3CC[C@@H]12)OCc1ccccc1`, the z-score in experiment [1] is -0.592; in experiment [2], 0.911; in experiment [3] it was -0.423; in experiment [4], 0.291; in experiment [5], -0.531; in [6], 0.222. Also, the z-score in experiment [7] is 0.243 (inactive); in experiment [8], 0.967; in experiment [9], -1.65; in [10], 0.729 (inactive).

Regarding `COC(=O)[C@H](C)NC(=O)CCC1CC(OC(=O)NCCc2ccc(F)cc2)CC2(CCCC(COC(=O)NCc3ccccc3)O2)O1` (stereo not given in full), the z-score in experiment [1] is -0.101; in experiment [2] it was -0.0012; in experiment [3] it was 0.601; in experiment [4] it was 0.756; in [5] it was -0.484; in [6], 0.995. Further, the z-score in experiment [7] is 0.553 (inactive); in experiment [8], 0.265; in [9], -0.579; in experiment [10] it was 0.896 (inactive).

Regarding `CCc1cc2c(nc1CC)CCN(CCC(C)=NO[C@@H]1O[C@H](COC(C)=O)[C@@H](OC(C)=O)[C@H](OC(C)=O)[C@H]1OC(C)=O)C2`, the z-score in experiment [1] was -0.984; in [2], 0.776; in experiment [3], -0.536; in [4] it was -2.58; in [5], -1.14; in experiment [6] it was 1.7. In addition, the z-score in experiment [7] is -0.325 (inactive); in [8], -0.0793; in experiment [9], 0.0201; in experiment [10] it was -0.223 (inactive).

On to `CC(=O)OC[C@H]1O[C@H](C#CCCc2ccccc2)C=C[C@@H]1OC(C)=O`, for which the z-score in experiment [1] was 0.233; in [2], 0.292; in experiment [3], -0.207; in experiment [4] it was -3.49; in experiment [5], -2.48; in [6], -0.972. Besides, the z-score was -0.282 (inactive) in experiment [7], -0.353 in experiment [8], -1.11 in experiment [9] and -0.182 (inactive) in experiment [10].

With `CCCNC(=O)OC[C@H]1O[C@H](CCON=C[C@@H](C)[C@H](OCc2ccccc2)C(C)C)C=C[C@@H]1Oc1ccc(OC)cc1`, the z-score in experiment [1] is 0.544; in experiment [2], -0.0223; in experiment [3], 1.72; in experiment [4], 0.0415; in [5], -0.0657; in experiment [6] it was 0.479. The z-score in [7] is 0.024 (inactive); in experiment [8] it was 0.499; in [9], -0.627; in [10] it was 0.743 (inactive).

As to `COc1ccc2c(c1)O[C@@H](c1cccc(C(F)(F)F)c1)[C@H](O)C2=O`, the z-score is 0.759 in [1]; -0.941 in experiment [2]; -0.294 in [3]; -0.277 in [4]; 1.29 in [5]; -1.25 in experiment [6]. The z-score in experiment [7] is 0.0155 (inactive); in experiment [8], -0.239; in experiment [9], -0.724; in experiment [10] it was -0.536 (inactive).

Take `Cc1ccc2[nH]c3nc(CCCn4ccnc4-c4ccccc4)nnc3c2c1`: the z-score in experiment [1] is 0.0515; in [2], 0.339; in [3], -0.18; in experiment [4], 1.05; in [5], 0.392; in experiment [6], -0.807. Further, the z-score in [7] is 1.1 (inactive); in experiment [8], 0.738; in [9], -0.867; in experiment [10] it was 0.384 (inactive).

Regarding `C=CC[C@@H]1C=C[C@H](Oc2ccc(C)cc2)[C@@H](COC(=O)NCc2cccc3ccccc23)O1`, the z-score in experiment [1] is -0.273; in experiment [2], 0.479; in [3], -0.542; in experiment [4] it was -1.41; in [5] it was -1.71; in experiment [6] it was 0.294. For the same compound, the z-score in [7] was -0.483 (inactive); in experiment [8] it was 0.78; in [9], 0.147; in experiment [10], 1.99 (inactive).

Turning to `CC(C)=CCCC(C)=CCON=C1C[C@@H](O)[C@@H](O)[C@@H]2[C@@H]3C(=O)N(Cc4ccc5c(c4)OCO5)C(=O)[C@@H]3CC[C@@H]12`, the z-score in [1] was -0.0221; in experiment [2], 0.603; in [3], -0.53; in [4], -0.788; in experiment [5], -0.327; in experiment [6], -0.0991. Also, the z-score was 0.581 (inactive) in experiment [7], 0.0988 in experiment [8], -0.909 in experiment [9] and 0.25 (inactive) in experiment [10].

In the case of `C[C@@H]1CC[C@H]2C(=O)O[C@@H](COc3ccc(C(C)(C)C)cc3)CN2[C@H]1c1ccc(Br)cc1`, the z-score is 0.255 in experiment [1]; -0.076 in experiment [2]; 0.0944 in [3]; -1.26 in [4]; -0.794 in experiment [5]; -1.31 in experiment [6]. The z-score is -1.16 (inactive) in experiment [7], -0.16 in experiment [8], 0.455 in experiment [9] and 1.71 (inactive) in [10].

Turning to `CC(C)=CCCC(C)=CCON=C1C[C@@H](O)[C@@H](O)[C@@H]2[C@@H]3C(=O)N([C@@H](C)c4ccccc4)C(=O)[C@@H]3CC[C@@H]12`, the z-score in [1] was -0.412; in experiment [2], 0.934; in [3], -0.341; in experiment [4], 0.176; in experiment [5], -0.249; in experiment [6], -0.781. Also, the z-score was -0.598 (inactive) in experiment [7], 0.0813 in experiment [8], 0.114 in [9] and -0.21 (inactive) in [10].

`CC(C)CN1CCc2nc(-c3ccccc3)c3c(c2C1)CO[C@@H](C)C3`: the z-score in experiment [1] was 1.2; in experiment [2], -0.274; in [3], 0.0114; in experiment [4], 0.639; in experiment [5], -0.409; in experiment [6] it was 0.462. Besides, the z-score was 0.0658 (inactive) in [7], -0.0878 in experiment [8], 0.708 in [9] and -0.139 (inactive) in [10].
